High-throughput results as filed in PubChem.
In the library only some 3.4% were active in any assay of this set; here they are far more common.
PGC1a acetyl inh – modulators of PGC1a acetylation; U2OS PGC1a acetylation, AlphaScreen anti-acetyl-lysine; with virally co-expressed GCN5 acetyltransferase; inhibition, % at 15.6 µM; hit rate 0.17% among 350,000;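 active means every replicate shows inhibition of at least 40%; inconclusive means mean inhibition at least 40% but some replicate below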
SIRT5 block – blocks human SIRT5 desuccinylation of peptide. Q9NXA8. Purified SirT5, succinyl-peptide AMC, trypsin-coupled fluorescence. inhibition, % at 15 µM. hit rate 1.1% among 330,000. AID 652115; in the data active means inhibition above about 15%; inconclusive means no clear call, values can overlap the other calls
Target sequence (Q9NXA8 whole entry, looked up): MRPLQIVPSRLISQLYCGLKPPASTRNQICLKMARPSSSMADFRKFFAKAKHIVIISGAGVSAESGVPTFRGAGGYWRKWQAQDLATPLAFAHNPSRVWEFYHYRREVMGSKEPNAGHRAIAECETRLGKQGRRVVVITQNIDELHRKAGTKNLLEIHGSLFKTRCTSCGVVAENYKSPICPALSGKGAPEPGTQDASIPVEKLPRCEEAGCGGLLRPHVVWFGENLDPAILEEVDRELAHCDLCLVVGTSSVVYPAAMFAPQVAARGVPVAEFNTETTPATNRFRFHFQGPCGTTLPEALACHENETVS
EWS-Fli block – blocks EWS/Fli oncoprotein-driven transcription | A673 NR0B1-luciferase reporter, viability-normalised | hit rate 0.67% among 350,000 | inhibition, % at 12.6 µM;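 active means mean inhibition of at least 50% after viability correction, with every replicate also passing that limit; inconclusive means mean reaches 50% but only one of two replicates passes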;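 further: firefly luciferase signal divided by Alamar Blue viability fluorescence both relative to DMSO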
Ecoli rRNA inh – inhibitors of bacterial rRNA selective over humanized ribosomes | E. coli WT GFP vs humanized-ribosome RFP mutants, fluorescence, 24 h; hits give low values; DMSO median 0, no signal -100 | GFP signal change (wild-type ribosome), % (concentration not given with the values) | hit rate 1.6% among 350,000;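 active means significant combined selectivity score with lowered wild-type GFP, culture density cut under 30%, mutant RFP and density less affected; inactive means any of these conditions unmet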
LGR2 antag – Drosophila LGR2 receptor signaling inhibition; AID 720647; HEK293 LGR2, CRE-luciferase, bursicon-stimulated, 4 h; inhibition, % at 9.99 µM; hit rate 0.35% among 380,000;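 active means drop in luminescence signal, shown as inhibition above about 50% in the replicate tests, limit read from the data, passing the limit was not always enough; inconclusive means probably only some replicates passing the limit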;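 further: agonist challenge used bursicon conditioned medium at about half maximal strength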
PAX8 reporter – PAX8 transcriptional activity inhibition; RMG-I TPO-luciferase reporter, SteadyGlo, 24 h; hit rate 1.2% among 360,000; inhibition, % at 12.6 µM;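 active means mean replicate inhibition at least 60% with every replicate also reaching 60%; inconclusive means only one of the two criteria is met; inactive means mean below 60% and not all replicates reaching 60%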;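 further: luciferase light reporting Pax8 driven TPO promoter activity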
Each line names hits and unclear results; the compound was inactive in the other large screens.

COc1c(Cl)cc(Cl)cc1/C=C/C(=O)c1ccc(NC(=O)c2cccs2)cc1	PAX8 reporter 81 (no result: SIRT5 block, EWS-Fli block)
COc1cccc(C(=O)Nc2ccc3c(c2)C(=O)N(C)C[C@@H](OC)[C@H](C)CN(CCc2ccccc2)[C@H](C)CO3)c1	PAX8 reporter 71
C[C@@H]1CN([C@H](C)CO)C(=O)c2cc(C#CC(C)(C)O)cnc2O[C@H]1CN(C)C(=O)CC1CC1	SIRT5 block 25 (no result: PAX8 reporter)
O=C(O)CCCc1ccc2c(c1)CCc1ccccc1-2	EWS-Fli block 63 (no result: PGC1a acetyl inh, SIRT5 block)
CNc1ccc(Br)cc1C(O)c1ccccc1 (stereo not drawn)	SIRT5 block 37.5 (no result: PGC1a acetyl inh)
CCCCCCCCCCCCCCCC[N+](C)(C)CCl	PAX8 reporter 106.3 (no result: SIRT5 block)
COCC#Cc1cnc2c(c1)C(=O)N([C@@H](C)CO)C[C@@H](C)[C@@H](CN(C)C(=O)Nc1cccc(F)c1)O2	none (no result: PAX8 reporter)
CCC(=O)N1CC(=O)N2[C@H](C1)[C@H](c1ccc(C#CC(C)C)cc1)[C@@H]2CO	none (no result: PGC1a acetyl inh, SIRT5 block, EWS-Fli block, LGR2 antag, PAX8 reporter)
COc1cccc(N2CCN(c3ncnc4c3cnn4-c3ccc(C)cc3C)CC2)c1	LGR2 antag inconclusive, PAX8 reporter 102
O=C(c1ccccc1)N1CCSc2sccc2C1=O	EWS-Fli block 67.2, LGR2 antag 97.7 (no result: PGC1a acetyl inh)
Cc1ccc(S(=O)(=O)N(C)C[C@H]2Oc3ccc(NC(=O)NC(C)C)cc3C(=O)N([C@H](C)CO)C[C@@H]2C)cc1	none
Oc1cc(O)cc(C=Cc2ccc(O)c(O)c2)c1	Ecoli rRNA inh -29.2, LGR2 antag inconclusive (no result: PGC1a acetyl inh, SIRT5 block)
CO[C@H](CN(C)S(=O)(=O)c1ccc(Cl)cc1)[C@@H](C)CN(C(=O)Nc1ccccc1F)[C@H](C)CO	none (no result: PAX8 reporter)
C[C@@H]1CN([C@H](C)CO)S(=O)(=O)c2ccc(C#CC(C)(C)O)cc2O[C@@H]1CN(C)C(=O)C1CCCCC1	none (no result: PAX8 reporter)
COc1ccc(NC(=O)N[C@H]2CC[C@H](CCNC(=O)Cc3ccncc3)O[C@@H]2CO)cc1	none
CC(C)C(=O)N=c1sc2cc(F)cc(F)c2n1C	SIRT5 block 17.1 (no result: PGC1a acetyl inh)
O=S(=O)(NC[C@@H]1CC[C@@H]2[C@@H](CN2Cc2cccc(-c3ccccn3)c2)O1)c1ccccc1	none (no result: PGC1a acetyl inh, Ecoli rRNA inh, LGR2 antag, PAX8 reporter)
CC1(C)OC2CC3C4CC(F)C5=CC(=O)C=CC5(C)C4(F)C(O)CC3(C)C2(C(=O)CO)O1 (stereo not drawn)	SIRT5 block 17
CCN1/C(=C/c2ccc3cccc(C)c3[n+]2CC)Sc2ccccc21	none (no result: SIRT5 block, EWS-Fli block, Ecoli rRNA inh, PAX8 reporter)
CN(C)NC1=CC(=[N+]2CCCC2)CC(C)(C)C1	none
CC1=NNC(=O)/C1=C\c1cn(-c2ccccc2)nc1-c1ccc(F)cc1	none (no result: SIRT5 block, EWS-Fli block, Ecoli rRNA inh, LGR2 antag, PAX8 reporter)
O=C(C[C@@H]1C[C@@H]2c3cc(NC(=O)c4ccc5c(c4)OCO5)ccc3O[C@@H]2[C@@H](CO)O1)NCCc1ccccc1	none
CC12CCC(C(=O)N3CCC(Cc4ccccc4)CC3)(C(=O)C1=O)C2(C)C (stereo not drawn)	Ecoli rRNA inh -23.0 (no result: PGC1a acetyl inh)
COc1ccc(CC2(CO)CCN(Cc3ccc4nsnc4c3)CC2)cc1	none (no result: PGC1a acetyl inh)
COc1ccc(C2/C=C\CN(C(=O)Nc3ccccc3)CC(=O)N2Cc2ccc(F)cc2)cc1 (stereo not drawn)	Ecoli rRNA inh -27.1
O=C(c1ccncc1)N1CC(=O)N2[C@H](CO)[C@H](c3ccc(-c4ccccc4F)cc3)[C@H]2C1	none
CN(C)C(=O)C[C@H]1CC[C@@H]2[C@H](COC[C@@H](O)CN2C(=O)C2CC2)O1	none
O=C(C[C@H]1C=C[C@H](NC(=O)Nc2ccc(F)cc2)[C@H](CO)O1)NCc1cccc(F)c1	none (no result: PAX8 reporter)
O=C(O)c1cc(N/N=C/c2ccc3c(c2)OCO3)ccc1Cl	none (no result: PGC1a acetyl inh, Ecoli rRNA inh, LGR2 antag)
COCC(=O)N(C)C[C@@H]1Oc2ncc(-c3cccc(OC)c3)cc2C(=O)N([C@@H](C)CO)C[C@@H]1C	none (no result: PAX8 reporter)
CCC(=O)N1[C@H](CO)[C@@H](c2ccc(-c3ccc(C#N)cc3)cc2)C12CN(C(C)=O)C2	none
COc1ccc(CNc2ncnc3c2[nH]c2ccccc23)cc1	Ecoli rRNA inh -55.4
Cc1c(C(=O)OCC(=O)N(C)Cc2ccccc2)oc2ccccc12	none
COc1ccc(NC(=O)N2CC[C@@H]3[C@@H](CO)N(C)c4ccc(-c5ccccc5F)cc4[C@@H]32)cc1	none
C[C@@H]1CN([C@H](C)CO)S(=O)(=O)c2ccc(C#CC3(O)CCCC3)cc2O[C@H]1CN(C)C(=O)c1cccnc1	SIRT5 block 27
C=C(C)C(=O)OCC(=O)NCc1ccccc1	none
COc1cccc(C(NC(C)=O)c2ccc3cccnc3c2O)c1 (stereo not drawn)	PAX8 reporter 69.0
COc1cccc(-c2ccc3c(c2)[C@@H]2[C@@H](CCN2C(=O)NC2CCCCC2)[C@H](CO)N3C)c1	PAX8 reporter 85.9
Cc1ccc(S(=O)(=O)Nc2ccccc2CNc2ccccn2)cc1	Ecoli rRNA inh -28.4 (no result: PGC1a acetyl inh)
Cn1ccc(/C=N/N=C2/NC(=O)CS2)n1	Ecoli rRNA inh -43.2
COc1ccccc1-c1ccc2c(c1)[C@@H]1[C@@H](CCN1S(=O)(=O)c1ccccc1F)[C@H](CO)N2	PAX8 reporter 80.9
Nc1cccnc1Oc1ccccc1F	none (no result: LGR2 antag)
CN(C)/C=C/C(=O)c1cccc(Cl)c1	none (no result: SIRT5 block, EWS-Fli block, Ecoli rRNA inh, LGR2 antag)
O=C(Nc1cccc(S(=O)(=O)NCc2ccco2)c1)c1cc(-c2ccccc2)nc2ccccc12	PAX8 reporter 76 (no result: PGC1a acetyl inh)
Cn1ncc2c(NCCc3ccccc3)nc(Cl)nc21	none (no result: SIRT5 block)
C[C@@H]1CN([C@H](C)CO)C(=O)c2cc(NC(=O)Nc3ccccc3)ccc2O[C@@H](C)CCCCO[C@H]1CN(C)S(=O)(=O)c1ccc(Cl)cc1	PAX8 reporter 70.0
Cc1noc(C)c1S(=O)(=O)N(C)C[C@H]1Oc2ccc(NC(=O)C3CC3)cc2CC(=O)N([C@H](C)CO)C[C@@H]1C	none
CC(=O)C1=C(c2ccccc2)OC(N)=C(C#N)C1c1ccccc1F (stereo not drawn)	Ecoli rRNA inh -47 (no result: PGC1a acetyl inh)
